Assay outcomes from PubChem BioAssay.
Pf growth 96h – inhibits malaria parasite growth, 96 h | 320,000 compounds, 6.9% hits | Potency, µM (titrated, usually from 28.7 µM), for inactives: at the highest dose activity change, negative = inhibition, hits mostly inhibitors | AID 504834 | P. falciparum luciferase reporter growth, 96 h; note: % is set by controls: 0 for no effect and ±100 for the full control effect
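P. falciparum expressing integrated firefly luciferase grown in erythrocytes (2% hematocrit, 0.05% parasitemia final) with compounds for 96 hours at 37 C, 5% CO2. Growth inhibition read as loss of luminescence after adding luciferase detection reagent.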
AMA1 RON2 block – AMA1-RON2 (P. falciparum) interaction inhibition. AlphaScreen AMA1-biotinylated RON2 peptide binding. Potency, µM (top dose mostly 58.2 µM), inactives show top-dose activity change, negative = inhibition, actives largely listed as inhibitors. 360,000 compounds, 0.2% hits. AID 720542;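 note: 0% = vehicle wells and -100% = peptide control; nearly all actives have a fitted effect of over 45% in size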
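AMA1 (3D7) with his tag at 25 nM final met compounds first, then biotinylated RON2 peptide at 25 nM; detection used donor plus acceptor beads, 10 µg/mL apiece, read by AlphaScreen after 30 min at room temperature.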
Pf growth 48h – P. falciparum growth inhibition at 48 hours (one generation); Potency, µM (top dose mostly 28.7 µM), without a hit: top-dose activity change, negative = inhibition, hits mostly inhibitors; P. falciparum luciferase growth in erythrocytes, 48 h; 310,000 compounds, 5.9% hits; note: % is set by controls: 0 for no effect and ±100 for the full control effect
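Read-out is firefly luciferase luminescence from an integrated reporter in P. falciparum, so falling signal marks reduced parasite growth. Infected erythrocytes were at 2% hematocrit and 0.1% parasitemia (final) in Albumax-supplemented RPMI 1640.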
SARS PLpro yeast – blocks SARS-CoV papain-like protease in a yeast assay; S. cerevisiae expressing SARS-CoV PLpro, growth rescue; Potency, µM (doses to about 32.9 µM), inactives show top-dose activity, positive = growth rescue, hits mostly activators; 330,000 compounds, 0.19% hits; AID 485353; calls by dose curve; note: 0% is about no effect; nearly all actives have a fitted effect of over 55% in size
Starred values were filed as active, the others as inactive; ? = inconclusive; · = no result shown; ! = a repeat was not active; [ ] = another dose, or the depositor's remark. This is a sample that favours compounds with a hit; in the whole collection about 9.4% have one here. Unless noted, calls come from the whole dose curve; as a rule, active = well fitted curve in the direction sought with a large enough effect; inconclusive = small, poorly fitted or top-dose-only effect, or another doubt; inactive = no such curve, though single readings can be large; an effect the other way counts as inactive or inconclusive. Potency is the fitted concentration of half-maximal effect.

SMILES	Pf growth 96h	AMA1 RON2 block	Pf growth 48h	SARS PLpro yeast
CN(CC(=O)Nc1cc(S(=O)(=O)N2CCCCCC2)ccc1Cl)Cc1ccc2c(c1)OCO2	?	4%	12µM*	0%
COc1ccc(/C=C2\SC(=N)N(c3nccs3)C2=O)cc1OC	?	111%	?	-40%
O=C(Nc1ccc(Cl)c(S(=O)(=O)N2CCOCC2)c1)c1ccc2c(c1)OCO2	·	-24%	·	-1%
O=C(NCc1ccccc1)C1CCN(S(=O)(=O)c2ccc(N3CCCC3=O)cc2)CC1	15µM*	0%	?	1%
CC(C)C(NC(=O)c1ccccc1)C(=O)NC1CCCc2ccccc21 (configuration not stated)	?	-5%	?	-4%
C[C@@]1([C@@H](NC(=O)c2cccs2)c2ccc(-c3ccccc3)cc2)C[C@H]1C1CCCCC1	2.6µM*	-4%	1.9µM*	-10%
COc1ccc(C(=O)NCc2ccc(N3CCN(C(=O)OC(C)(C)C)CC3)cc2)cc1	?	-24%	?	2%
O=[N+]([O-])c1cccc(-c2cc(-c3cc(Br)ccc3O)[nH]n2)c1	8.3µM*	129%	4.7µM*	-24%
CC(C)CN(C)Cc1c(C(=O)N2CCc3ccccc3C2)nc2ccc(Cl)cn12	?	-22%	7.4µM*	0%
COC(=O)c1ccc(C2OCC(C)(C)CO2)cc1	?	9%	250%	-1%
CCC(=O)Nc1cc(Cl)ccc1C(=O)O	·	-10%	?	1%
O=C(/C=C/c1ccccc1)N1CCN(c2ccc([N+](=O)[O-])c(N3CCOCC3)c2)CC1	10µM*	-20%	?	-15%
CN(C)S(=O)(=O)c1ccc(NC(=S)NC(=O)c2cccs2)cc1	9.3µM*	93%	13%	0%
CC1(C)CC(=O)C2=C(C1)c1c(ccc3ccccc13)NC2c1ccc(C(=O)O)cc1 (configuration not stated)	?	5%	?	3%
OC(CN1CCN(Cc2ccccc2)CC1)Cn1c2ccccc2c2ccccc21 (configuration not stated)	11%	-26%	2.6µM*	-13%
Nc1ccc2c(c1)Cc1ccccc1-2	60%	?	60%	-4%
NC(=O)c1ccc(OCCC(O)N2CC=C(c3ccc(F)cc3)CC2)cc1 (configuration not stated)	-5%	0%	?	·
COc1ccc(-c2cnc(N)nc2-c2ccc(OCc3ccccc3)cc2O)cc1	15µM*	-6%	?	-2%
COc1ccc(CC(C#N)(CO)c2nc3ccccc3[nH]2)cc1 (configuration not stated)	2.3µM*	-5%[11.6 µM]	?	-11%
COc1ccc(C(NC(=O)CC(C)C)NC(=O)CC(C)C)cc1OC	10µM*	9%	16%	4%
CC1=CC(=O)N(c2ccc(C)cc2)C1c1ccc(Cl)cc1 (configuration not stated)	?	-3%	?	-13%
C/C(=N\NC(=O)c1cccc(O)c1)c1ccc(NC(=O)Cc2ccccc2)cc1	-13%	-9%	2%	0%
CCOC(=O)C1=C(COC(=O)c2cccc(N(C)C)c2)NC(=O)NC1C (configuration not stated)	89%	-27%	94%	4%
O=S(=O)(c1ccc(Br)cc1)c1nc(-c2ccco2)oc1NCCCn1ccnc1	?	-19%	8.3µM*	0%
CCN1C(=NCCOC)N[C@@H](CCc2ccccc2)[C@H](C(=O)OC)[C@H]1C	17µM*!	2%	1%	15%
COc1ccc(-c2nc(CN3CCC(c4ccccc4)CC3)c(C)o2)cc1OC	13µM*	-5%	12µM*	0%
C#Cc1ccc([C@@H]2C=C(C(=O)N3CCN(Cc4ccc5c(c4)OCO5)CC3)O[C@H](OCC)[C@H]2CCCO)cc1	-20%	5%	-79%	-1%
CCOCCCN(C(=O)c1snc(C(N)=O)c1N)C(C(=O)NC1CCCC1)c1ccc(O)c(OC)c1 (configuration not stated)	-5%	44%	-14%	1%
